Screening results from PubChem.
Shown is part of a subset that was picked to be rich in hits.
KDM5B inh – inhibitors of human KDM5B histone demethylase | Q9UGL1 | KDM5B demethylase, FDH-coupled NADH fluorescence (FDH is formaldehyde dehydrogenase) | Potency, µM (top dose mostly 57.7 µM), usual class: inhibitors | 220,000 compounds, 2.6% hits; active = well fitted inhibition curve with a large enough effect; note: nearly all actives have a fitted effect of over 70% in size
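Measured: NADH fluorescence change, 30 min, RT. System: KDM5BΔAP 200 nM final, H3K4me3 peptide, α-KG, Fe(II), ascorbate, NAD⁺ plus FDH, pH 7.5 HEPES. Compounds: titrated, 10 min pre-incubation with enzyme.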
Numbers stand for hits; i = inactive.

SMILES | KDM5B inh
Cc1ccc2nc(Nc3nc(C)c(Cc4cccc(Cl)c4)c(=O)[nH]3)nc(C)c2c1 | i
Cc1ccc(NC(=O)N2CCc3c(c4ccccc4n3C)C2)cc1 | 22.4µM
COc1ccc2cnn(CC(=O)Nc3ccccc3Cl)c(=O)c2c1OC | i
C[C@@H]1CN(C(=O)c2ccc3c(c2)NC(C)(COCC2CC2)CO3)C[C@H](C)O1 (some centres not stated) | i
O=C1CN(C(=O)c2cc(-c3ccccn3)nc3cc(F)ccc23)CCN1 | i
Cc1cccc(C)c1NC(=O)CSc1nnc2[nH]c(=O)c(Cc3ccccc3)nn12 | i
CC(NC(=O)c1cccc(C#N)c1)C(=O)N1CCN(c2ccccn2)CC1 (configuration not stated) | 25µM
COc1cc(/C=N/O)cc(I)c1O | i
CC(=O)N1CCC(Cc2noc(-c3ccncc3)n2)C1 (configuration not stated) | i
Cc1nc(Nc2cccc(C(F)(F)F)c2)sc1C(=O)N(C)C | i
COc1ccccc1CCC(=O)NCc1nnc2ccc(-c3ccc(C)cc3)nn12 | i
Cc1cc2cc(NS(=O)(=O)c3ccc(F)c(F)c3F)ccc2[nH]1 | i
CCOc1cc(/C=N/O)ccc1OCc1ccccc1Cl | i
Cc1cc(C(=O)N[C@@H]2CN(Cc3cccnc3)C[C@H]2CN(C)C)n(C)n1 | i
COC(=O)c1ccccc1SCC(=O)Nc1cccc2c(=O)[nH][nH]c(=O)c12 | i
CCCc1noc(-c2nc(-c3ccc4c(c3)OCO4)no2)n1 | 25µM
CCCCCC(=O)Nc1ccc(-c2csc(NC)n2)cc1 | i
COC(=O)CC(NC(=O)CCc1ccccc1F)c1cccs1 (configuration not stated) | i
O=C(Nc1cccc(C(F)(F)F)c1)c1nc2c(o1)CCN(Cc1cccc(F)c1)CC2 | 28µM
CN(C)C[C@@H]1CN(c2ncccn2)C[C@H]1NC(=O)c1cccc(F)c1 | 20µM
Cc1ccc(C#N)c(N2CC[C@@H](c3ccc4c(c3)OCO4)[C@H](O)C2)n1 | 28µM
CS(=O)(=O)N1CCC(NC(=O)c2ccc3ccccc3n2)CC1 | i
COc1ccc(CC(=O)c2ccc(O)c(C)c2O)cc1 | i
CN1CCCCC1CCn1cnc2c1c(=O)n(C)c(=O)n2C (configuration not stated) | i
Cc1ccc(OCC(=O)NC(CC(C)C)C(=O)N(C)C)cc1 (configuration not stated) | i
SMILES | KDM5B inh
CC(C)NC(=O)c1nc(-c2ccc([S+](C)(=O)[O-])cc2)c2ccccn12 | i
O=C(COC(=O)C1C=CCCC1)c1ccc(Cl)cc1 (configuration not stated) | i
Cc1csc(Nc2ccc3c(n2)CN(CCOc2ccccc2)C(=O)CO3)n1 | i
COc1ccc(C(C)=O)cc1CC(=O)Nc1cc(S(C)(=O)=O)ccc1C | i
O=C(NCc1c[nH]c2ncccc12)c1ccc2ccccc2n1 | i
CCCCN(C)S(=O)(=O)c1c(C(=O)OCC)c(C)n(C)c1C | i
O=C(Nc1cccc(C(F)(F)F)c1)c1nc2c(o1)CCN(Cc1ccc(F)cc1)CC2 | 40µM
O=C(O)C(c1c[nH]c2ccccc12)N1CCc2ccccc2C1 (configuration not stated) | i
COc1cccc(N2C(=O)c3ccccc3NC2c2cn(C)c(=O)n(C)c2=O)c1 (configuration not stated) | i
COc1cccc(CC2CN(Cc3ccc(F)cc3OC)CCO2)c1 (configuration not stated) | i
COc1ccc(-c2ocnc2C(=O)Nc2c(C)cc(C)cc2C)cc1 | i
Cc1ccc(Nc2cc(C)nc(NCc3ccccc3)n2)c(C)c1 | i
COc1cc(NC(=O)Nc2ccc(F)c(-c3nnc(-c4ccccc4)o3)c2)cc(OC)c1OC | i
O=C(NCc1coc(-c2cccs2)n1)c1ccc(F)cc1F | i
Cc1cccc(NC(=O)N(Cc2cccs2)C2CC2)c1 | i
COc1ccc(Cl)cc1NC(=O)c1ccc2c(=O)n3c(nc2c1)CCCC3 | i
CC(NC(=O)C1CCC1)C(=O)N1CCN(c2ccccn2)CC1 (configuration not stated) | 22.4µM
O=c1[nH]c(C2CCN(Cc3ccc(-c4cccnc4)cc3)CC2)nc2ccc(F)cc12 | i
CN(Cc1ccccc1)C(=O)C[C@@H]1c2nc(NC(=O)CC(C)(C)C)sc2C[C@@H]2[C@](C)(CO)[C@H](O)CC[C@]21C | i
CC(C)c1ccc2c(c1)C1(CC(=O)Nc3c1sc(C(=O)O)c3-c1ccccc1F)C(=O)N2C (configuration not stated) | i
O=C(COc1ccccc1Cl)Nc1ccccc1OCc1cc(=O)n2ccccc2n1 | i
O=C(O)C[C@@H]1CCN(C(=O)NCc2ccccc2)C[C@@H]1CC1=NCCc2ccccc21 | i
O=C(CN1Cc2nc(-c3cc4ccccc4o3)ccc2OCC1=O)N1CCCC1 | 28.2µM
COc1ccc(C(=O)NC2CCN(c3cc(-c4cccs4)[nH]n3)C2)c(C)c1 (configuration not stated) | 14µM
Cc1cc2cc(CNC(=S)Nc3cccc(Br)c3)ccc2[nH]1 | i
SMILES | KDM5B inh
CC1(C(=O)NCc2cccc(Cl)c2)CCc2cnc(N3CCOCC3)nc21 (configuration not stated) | 35µM
COc1ccc2[nH]c3c(c2c1)CCNC31CCN(C(=O)c2cccs2)CC1 | i
Cc1cc(C[C@@H]2COC[C@@H]2NC(=O)COc2cccc(C)c2C)on1 | 20µM
O=C(Nc1ccccc1Cl)c1ccc2ccccc2n1 | i
O=C(Cn1cnc2sc3c(c2c1=O)CCCC3)NCCC(=O)N1CCC(Cc2ccccc2)CC1 | i
COc1ccc(NC(=O)c2cc3c(=O)n(Cc4cccnc4)ccc3nc2C)cc1OC | i
CCCCNC(=O)CC(c1cccc([N+](=O)[O-])c1)c1c[nH]c2c(CC)cccc12 (configuration not stated) | i
O=C(O)CCC(NC(=O)C1(c2ccccc2)CCCC1)C(=O)O (configuration not stated) | i
O=C(O)CCc1ccc(S(=O)(=O)NCc2ccc(F)cc2)cc1 | i
Cc1cccc(-c2cccc(CCOc3cnc4c(ccn4CC(=O)O)c3)c2)c1 | 32µM
COc1ccccc1Nc1ncc2c(n1)CN(C(=O)c1cccc(C#N)c1)CCN2 | i
CC(C)c1ccc(C(=O)N[C@H](C2CCNCC2)C2CC(O)C2)c(=O)n1C (some centres not stated) | 25.1µM
CCc1nc2c(c(-c3ccc(Cl)cc3)n1)CCN(Cc1ccc(OC)cc1)CC2 | i
Cc1noc([C@@H]2CN(C(=O)c3nccc4ccccc34)C[C@H]2CO)n1 | i
CCOc1ccc(-n2ccn3c(SCC(=O)c4ccc(OC)c(OC)c4)nnc3c2=O)cc1 | i
Cc1cc(C)c(CNC(=O)c2nc(-c3ccc(CN(C)C)cc3)cc3[nH]ccc23)c(=O)[nH]1 | i
CN1CCOc2nc(-c3ccc(Oc4ccccc4)cc3)ncc2C1=O | i
CCCC(=O)Nc1ccccc1NC(=O)c1ccc(C)cc1 | i
Cc1noc(C)c1-c1cc2c(cc(C)n2CCN(C)C)c(-c2ccc(CO)cc2)n1 | 25µM
Fc1ccc(-c2noc([C@@H]3CCCN3Cc3ccc(Cl)cc3)n2)nc1 | i
CSc1ccc(-c2ccc3c(c2)C(=O)N2CCN(C(=O)C4CCCCC4)C[C@@H]2C(=O)N3)cc1 | 28µM
CC1CCC(NC(=O)c2ccc3c(c2)N(Cc2ccccc2)C(=O)c2ccccc2S3=O)CC1 (configuration not stated) | i
